PubChem BioAssay (NCI)
This is part of a sample that, as a whole, favours compounds with a hit. Of some 79,000 tested, about 15% had one in any assay. A number with no mark means an inactive call. Active and inactive are the calls of the source. No stated cut-off is given here; in the data, active means growth inhibition above about 70%; inactive means the rest. Where a SMILES comes first, the peptide text is derived from it. [ ]: non-standard residue; d: D form. The star is where a group is joined. Nle = CCCC[CH](N)C(=O)O; Cbz = O=C(OCc1ccccc1)*; OBn = c1ccc(CO*)cc1

Tests used:
[1] = NCI Yeast Anticancer Drug Screen. Data for the rad50 strain (AID 155);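 further: 0% = growth of vehicle-only cultures of the same strain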; settings: S. cerevisiae rad50 strain growth inhibition; at 50.0 µM; hits give high values
Procedure, shortened: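 Yeast carrying a defined DNA repair defect were exposed to test compounds, and growth was compared with vehicle-treated controls to give percent inhibition.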

[2] = NCI Yeast Anticancer Drug Screen. Data for the mec2-1 strain (AID 157); settings: S. cerevisiae mec2-1 strain, at 50.0 µM, hits give high values
Procedure, shortened: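 Yeast mec2-1 mutant treated with compound. Readout: growth inhibition vs vehicle controls.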

[3] = NCI Yeast Anticancer Drug Screen. Data for the sgs1 mgt1 strain (AID 161);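 further: 0% = growth of cultures given vehicle only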; settings: S. cerevisiae sgs1 mgt1 strain, at 50.0 µM, hits give high values
Procedure, shortened: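 Read-out: growth inhibition vs vehicle controls. Cells: mutant yeast strain deficient in DNA damage repair.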

[4] = NCI Yeast Anticancer Drug Screen. Data for the cln2 rad14 strain (AID 165);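 further: 0% = growth equal to vehicle treated cultures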; settings: S. cerevisiae cln2 rad14 strain, at 50.0 µM, hits give high values
Procedure, shortened: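 cln2 rad14 yeast strain; compound exposure; growth inhibition read vs vehicle controls.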

[5] = NCI Yeast Anticancer Drug Screen. Data for the bub3 strain (AID 167); settings: S. cerevisiae bub3 mutant strain, at 50.0 µM, hits give high values
Procedure, shortened: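 Compounds were applied to a genetically altered yeast strain carrying a cell-cycle control defect. Growth inhibition was scored against vehicle-treated controls.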

[6] = NCI Yeast Anticancer Drug Screen. Data for the mlh1 rad18 strain (AID 175); settings: S. cerevisiae mlh1 rad18 strain growth inhibition; at 50.0 µM; hits give high values
Procedure, shortened: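 Yeast w/ defined DNA-repair lesions; compound exposure; growth vs vehicle controls → % inhibition.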

Row | SMILES | growth inhibition [1] | growth inhibition [2] [%] | growth inhibition [3] | growth inhibition [4] [%] | growth inhibition [5] [%] | growth inhibition [6]
1 | Nc1nnc2nc(CC(=O)c3ccc4ccccc4c3)c(=O)[nH]n12 | -1.85% | 10.9 | -0.1% | -21.2 | -4.15 | 2.05%
2 | N=C(/C(=C/c1cccc2ccccc12)c1ccccc1)c1ccccc1 | 13.8% | 10.2 | 14.1% | -7.6 | -13.7 | 13.6%
3 | COc1ccc2c(cnc3c4cc(OC)c(OC)cc4ccc23)c1 | 15.2% | -0.85 | 4.05% | -4.9 | 24.9 | 3.6%
4 | O=C1CN2C(c3ccccc3)=NN(c3ccc([N+](=O)[O-])cc3)C2(c2ccccc2)c2cc(Cl)ccc2N1CC1CC1 (stereo unspecified) | 25.6% | -10.9 | -7.4% | 20.9 | 11.2 | 23.4%
5 | CCCCCC/C(C)=N\NC(N)=O | 29.9% | 14.4 | 11.6% | 12.4 | -0.95 | -23.1%
6 | CCOC(=O)NC(Nc1ncccn1)(C(=O)OCC)C(F)(F)F (stereo unspecified) | -28.9% | -29.4 | -77.3% | -15.6 | -39.8 | -34.9%
7 | NC(Cc1ccc(CP(=O)(O)O)cc1)C(=O)O (stereo unspecified) | -44.8% | -61.3 | -55.1% | -20 | -27.5 | -70.3%
8 | Nc1nc2cc(Cl)c(O)cc2o1 | -3.25% | -11.6 | -3.5% | -6.7 | -3.55 | -7.9%
9 | CC(=O)Oc1c(C)cc2c(c1C)C(C)(C)CN2C(=O)C(C)(C)C | 16.9% | -20.2 | 17.6% | -7.15 | -1.3 | 7.9%
10 | Cc1ccc(C)c(OC(=O)Nc2ccccc2)c1 | -3.15% | 4.8 | -10.1% | -4.1 | -3.7 | -11.9%
11 | COc1ccc(NC=O)c(C(O)CCNC(C)=O)c1 (stereo unspecified) | -15.4% | -10.1 | -19.6% | 0.45 | -39.1 | -34.5%
12 | Clc1ccc(C2NC(c3ccc(Cl)cc3)NC(c3ccc(Cl)cc3)N2)cc1 (stereo unspecified) | 28.4% | 14 | 35.5% | -5.4 | 8.75 | -2%
13 | O=[N+]([O-])c1cc2c3ccccc3ccc2c2ccccc12 | -5.6% | 6.95 | 12.2% | -78.8 | 19.6 | 21.6%
14 | ClCCOCc1ccc(Cl)c(Cl)c1 | 8.8% | -16.9 | 6.15% | -13.5 | -18 | 9%
15 | COC(=N)c1ncn(Cc2ccccc2)c1N | -21.6% | -28.6 | -11.9% | -24.4 | -7.35 | -37.3%
16 | COc1ccc(C(=O)O[C@@H]2CCN3CC[C@H](C)[C@H]23)cc1 | 7.4% | -22.5 | 7.3% | 12.7 | -6.35 | -74.8%
17 | CCCCC(NC(=O)C1CCCN1C(=O)OCc1ccccc1)C(=O)OCc1ccccc1 (stereo not drawn) (Cbz-Pro-[Nle]-OBn; configuration not given here) | 12.4% | 12.2 | 11.4% | -10.9 | -5.45 | 15.9%
18 | CC(=O)C(CCC(=O)O)(CCC(=O)O)c1ccccc1 | 2% | 21.6 | 5.3% | -49.4 | 13.7 | 20.2%
19 | COc1cc(C2C(Cl)C(=O)N2n2cnc3ccccc3c2=O)ccc1O (stereo unspecified) | -22.7% | 3.3 | -11.2% | 12.8 | -10.2 | -11.8%
20 | O=C(O)/C=C/C(=O)Nc1cc(Cl)cc2c1-c1c(Cl)cc(Cl)cc1C2O (stereo unspecified) | 83.7% (active) | 54 | 84% (active) | -5.45 | 11.3 | 51.9%
21 | O=C1c2cccc(O)c2C(=O)c2c(OC3OC(CO)C(OC4OC(CO)C(O)C(O)C4O)C(O)C3O)cccc21 (stereo unspecified) | 94.2% (active) | 36.2 | 32.5% | -5.55 | 4.15 | 31.4%

Row | SMILES | growth inhibition [1] | growth inhibition [2] [%] | growth inhibition [3] | growth inhibition [4] [%] | growth inhibition [5] [%] | growth inhibition [6]
22 | CCN(CC)C(=O)COc1ccc(Cl)c(C)c1 | 9.5% | 3.45 | 6.4% | 27.6 | 33.6 | 19.4%
23 | CC(=O)OCC1OC=CC(OC(C)=O)C1OC(C)=O (stereo unspecified) | -23.1% | -18.8 | -8.55% | -5.85 | -25.8 | -7.5%
24 | CCCCC(=O)c1cc2ccccc2c2ccccc12 | -3.7% | -20.4 | 0.2% | -11.1 | 10.5 | 6.3%
25 | O=C(Oc1ccc2c(=O)cc(-c3ccccc3)oc2c1OC(=O)c1ccccc1)c1ccccc1 | 3% | 7.6 | -0.85% | -3.15 | -14.1 | 3%
26 | Cc1c(Cl)c2ccccc2n1S(=O)(=O)c1ccccc1 | 38.1% | -3.55 | 31.2% | 22.1 | 10.5 | 21.9%
27 | CN(C)c1nc(OC2C(C(O)CO)OC3OC(C)(C)OC32)nc(N(C)C)n1 (stereo unspecified) | 31.1% | -11.7 | 6.15% | 18 | -1.05 | -0.65%
28 | O=C(O)C(=O)Cc1c[nH]c2ccccc12 | 1.2% | -7.55 | 29.4% | 7.3 | -11.1 | -3.7%
29 | CCN(C(=O)CCl)c1ccccc1 | 15% | 0.35 | -0.1% | -12.6 | -7.25 | 14.2%
30 | COc1cc(OC)c(C(C)=O)c(O)c1OC | 2.75% | 1.05 | 10.9% | 10.6 | 11.1 | 15.2%
31 | C/C(=C/C(=O)O)c1ccccc1 | 10.7% | -14.4 | 2.2% | -19.6 | -15.3 | -1.95%
32 | NC1(C(=O)O)CCCC1C(=O)O (stereo unspecified) | -8.7% | -26.6 | -23.1% | 15.9 | -6.3 | -2.75%
33 | C/C=C/C(O)CCCC (stereo unspecified) | -13.2% | -7.15 | 4.15% | 2.75 | -28.2 | -7.2%
34 | CC(O)C(NC(=O)c1cnc(OCc2ccccc2)nc1N)C(=O)O (stereo unspecified) | 3.65% | -15.7 | -11% | 0.85 | -9.8 | -3.35%
35 | Cn1c(=O)c2c(no[n+]2[O-])c2ccccc21 | 18.1% | 15.7 | 8.05% | 14.1 | 21.1 | 22.4%
36 | CCOC(=O)NC(=O)c1cn(CCCOC(=O)CCCCCCCCCCC(=O)OCCCn2cc(C(=O)NC(=O)OCC)c(=O)n(C)c2=O)c(=O)n(C)c1=O | -22.3% | 8.3 | -24.6% | 15.3 | -2.35 | -19.4%
37 | O=C1C(=Cc2ccc([N+](=O)[O-])cc2)C(=O)c2ccccc21 | 28.9% | 36.6 | 22.1% | 24.1 | 0.15 | 85.5% (active)
38 | Cc1ccc(C2(O)CCCCC2)cc1 | -9.8% | -8.45 | -32% | 26.2 | -8.95 | 7.1%
39 | CC(C)(C)OC(=O)Cn1ncn(NC(=O)Cc2ccccc2)c1=S | -27.6% | -23.9 | 1.05% | -37.2 | -33.5 | -15.7%
40 | COC(=O)C1(F)C(=O)NC(=O)NC1OC (stereo unspecified) | 35.5% | 16.6 | 56.4% | 10.3 | 11.7 | 31%
41 | CCSC(SCC)C(O)C(O)C(O)C(C)O (stereo unspecified) | 31.8% | 1.55 | 4% | -34.1 | -5.05 | 6.55%
